40 compounds from PubChem BioAssay (NCATS) can be followed below.

Results filed as inconclusive are left out. A number with no mark means an inactive call. Active and inactive are the calls of the source. Calls come from the whole dose curve; as a rule, active = well fitted inhibition curve with a large enough effect; inconclusive = small, poorly fitted or top-dose-only effect; inactive = flat fitted curve, though single readings scatter.
% is set by controls: 0 for no effect and ±100 for the full control effect; potency is the fitted concentration of half-maximal effect.

The subject of the assay is astro (control astrocytes). As to the kind of experiment: Drug repurposing screens with cells derived from glioblastoma tumor samples (AID 1345199). Note: nearly all actives have a fitted effect of over 40% in size. The conditions noted are these: viability, ATP luminescence, 48 h; series mostly up to 45.9 µM; activity, negative = cell killing: at the top concentration. As for the experimental part:
CD133+ cells were isolated from GBM patient biopsies and cultured as neurospheres. Neurospheres from four patients were used to screen the NCATS pharmaceutical collection (NPC) library of approved drugs and bioactive compounds. […] The neurospheres were incubated with drugs for 48 hours in 1536-well format, then assayed with an ATP content cell viability assay. […] These hits were cherry picked to confirm activity in the four original GBM lines screened plus three other slower growing GMB lines (unable to yield enough cells for a full primary screen). Variable activities of the confirmed primary hits in the different GBM patient lines were observed. The patient line 206 responded to the greatest number of compounds and line 923 responded to the least amount of active compounds.
As to `O=C(O)c1nn(Cc2ccc(Cl)cc2Cl)c2ccccc12`, the “activity, negative = cell killing” value was -29.2%.

For the compound `COc1cc(N)c(Cl)cc1C(=O)NC1CN2CCC1CC2` (stereo not given), the “activity, negative = cell killing” value is -18.1%. Same read-out and setting: in the case of `CN(C)CCc1c[nH]c2cccc(O)c12` it was -18% [at 91.6 µM]; in that of `C[C@H](N)[C@H](O)c1ccc(O)c(O)c1`, -23.3%; in that of `CC(C)=C[C@@H]1[C@@H](C(=O)OCc2coc(Cc3ccccc3)c2)C1(C)C`, -28.9%.

Regarding `CC1N=C(N)OC1c1ccccc1` (stereo not given), the “activity, negative = cell killing” value was -8.77% [at 91.6 µM].

On to `CCc1cc(OC)c(C[C@H](C)N)cc1OC`, for which the “activity, negative = cell killing” value is -5.4% [at 108 µM]. On the same count and under the same terms, the same measure for `OC(c1ccccc1)(c1ccccc1)C1CCNCC1`: -15.9% [at 21.2 µM]; for `C[C@@H]1CC[C@H]2[C@@H](C)C(=O)O[C@@H]3O[C@@]4(C)CC[C@@H]1[C@]32OO4`: -17.3%; for `NC(=O)OCCCc1ccccc1`: -15%. In the case of `CN1C(=O)CN=C(c2ccccc2)c2cc(Cl)ccc21`, the “activity, negative = cell killing” value was -23%. As to `CNC(C)Cc1ccccc1OC` (stereo not given), the “activity, negative = cell killing” value was -6.41%. Still for that read-out and setting: the same measure for `CCC1(c2ccccc2)CCC(=O)NC1=O` (stereo not given): -18.5%. The same measure, in the same setting: in the case of `NCc1cccnc1` it was -10.8%. `C[N+]1(C)[C@@H]2CC[C@H]1CC(OC(=O)C(CO)c1ccccc1)C2` (stereo not given in full): the Potency result is “inactive”.

In the case of `CCC(=O)O[C@H]1CC[C@H]2[C@@H]3CCC4=CC(=O)CC[C@]4(C)[C@H]3CC[C@]12C`, the “activity, negative = cell killing” value is -21% [at 21.2 µM]. Same read-out and setting: in the case of `CCOP(=S)(OCC)O/N=C(\C#N)c1ccccc1` it was 0.326%; in that of `O=C(CCCN1CCC(n2c(=O)[nH]c3ccccc32)CC1)c1ccc(F)cc1`, -18.4% [at 21.2 µM]; in that of `Nc1ccc(N)cc1`, -10.3%. The same measure, in the same setting: the same measure for `COc1ccc(C(=O)N2CCCC2=O)cc1`: -7.43%; for `CN1C(=O)CN=C(c2ccccc2)c2cc([N+](=O)[O-])ccc21`: -26.8%. Same read-out and setting: the same measure for `C[N+](C)(C)CCOC(=O)C(O)(c1ccccc1)c1ccccc1`: -27.7%; for `CC(C)[N+](C)(CCC(C(N)=O)(c1ccccc1)c1ccccc1)C(C)C`: -15.3% [at 21.2 µM]. For `CCCOC(=O)Cc1ccc(OCC(=O)N(CC)CC)c(OC)c1`, the “activity, negative = cell killing” value is -11.3%. Still for that read-out and setting: in the case of `Cc1ccc(N=CN(C)C=Nc2ccc(C)cc2C)c(C)c1` it was -12.3%; in that of `COc1cc(CC(C)N)cc2c1OCO2` (stereo not given), -17.9% [at 108 µM]. As to `CCCCCCCCCCCC[N+](C)(C)CCOc1ccccc1`, the Potency was 20 µM (active). For `O=c1n(Cl)c(=O)n(Cl)c(=O)n1Cl`, the “activity, negative = cell killing” value was -9.56%. On the same count and under the same terms, the same measure for `CN1[C@@H]2CC[C@H]1CC(OC(=O)c1cc(Cl)cc(Cl)c1)C2` (stereo not given in full): -22.6%. The same measure, in the same setting: the same measure for `COc1ccc(OC)c(CC(C)N)c1` (stereo not given): -19.3% [at 108 µM]; for `CN1C[C@@H](NS(=O)(=O)N(C)C)C[C@@H]2c3cccc4c3c(cn4C)C[C@H]21`: -15.6%. For the compound `c1ccc2nc(N3CCNCC3)ccc2c1`, the Potency was 12.6 µM (active). As for `CC(C)(C)OC(=O)c1ncn2c1[C@@H]1CCCN1C(=O)c1c(Br)cccc1-2`, the “activity, negative = cell killing” value was -5.99%. The same measure, in the same setting: the same measure for `CC(CC(C#N)(c1ccccc1)c1ccccc1)N(C)C` (stereo not given): -16% [at 91.6 µM]. For the compound `COc1cc(CC(C)N)c(OC)cc1Br` (stereo not given), the Potency result is “inactive”. As to `CCOC(=O)NC(C)(C)Cc1ccc(Cl)cc1`, the “activity, negative = cell killing” value is -13%. `COP(=S)(OC)Oc1ccc(S(N)(=O)=O)cc1`: the “activity, negative = cell killing” value is -15%. The same measure, in the same setting: the same measure for `CC(C)=CCN1CC[C@@]2(C)c3cc(O)ccc3C[C@@H]1[C@@H]2C`: -17.8% [at 91.6 µM]. The same measure, in the same setting: in the case of `COCC(=O)N(c1c(C)cccc1C)C(C)C(=O)OC` (stereo not given) it was -8.34%; in that of `Cc1cccc(Cc2cnc[nH]2)c1C`, -22.6%.
